Hits are enriched below; roughly 11% of the tested compounds scored in any of these assays.
JMJD2A Tudor inh – blocks the human JMJD2A Tudor domain; 4.4% of 390,000 active; AlphaScreen JMJD2A-Tudor / H3K4me3 peptide binding; Potency, µM (highest dose often 114 µM), usual class: inhibitors; O75164; further: nearly all actives have a fitted effect of over 50% in size
Target sequence (O75164 whole entry, looked up, the tested form may be a part): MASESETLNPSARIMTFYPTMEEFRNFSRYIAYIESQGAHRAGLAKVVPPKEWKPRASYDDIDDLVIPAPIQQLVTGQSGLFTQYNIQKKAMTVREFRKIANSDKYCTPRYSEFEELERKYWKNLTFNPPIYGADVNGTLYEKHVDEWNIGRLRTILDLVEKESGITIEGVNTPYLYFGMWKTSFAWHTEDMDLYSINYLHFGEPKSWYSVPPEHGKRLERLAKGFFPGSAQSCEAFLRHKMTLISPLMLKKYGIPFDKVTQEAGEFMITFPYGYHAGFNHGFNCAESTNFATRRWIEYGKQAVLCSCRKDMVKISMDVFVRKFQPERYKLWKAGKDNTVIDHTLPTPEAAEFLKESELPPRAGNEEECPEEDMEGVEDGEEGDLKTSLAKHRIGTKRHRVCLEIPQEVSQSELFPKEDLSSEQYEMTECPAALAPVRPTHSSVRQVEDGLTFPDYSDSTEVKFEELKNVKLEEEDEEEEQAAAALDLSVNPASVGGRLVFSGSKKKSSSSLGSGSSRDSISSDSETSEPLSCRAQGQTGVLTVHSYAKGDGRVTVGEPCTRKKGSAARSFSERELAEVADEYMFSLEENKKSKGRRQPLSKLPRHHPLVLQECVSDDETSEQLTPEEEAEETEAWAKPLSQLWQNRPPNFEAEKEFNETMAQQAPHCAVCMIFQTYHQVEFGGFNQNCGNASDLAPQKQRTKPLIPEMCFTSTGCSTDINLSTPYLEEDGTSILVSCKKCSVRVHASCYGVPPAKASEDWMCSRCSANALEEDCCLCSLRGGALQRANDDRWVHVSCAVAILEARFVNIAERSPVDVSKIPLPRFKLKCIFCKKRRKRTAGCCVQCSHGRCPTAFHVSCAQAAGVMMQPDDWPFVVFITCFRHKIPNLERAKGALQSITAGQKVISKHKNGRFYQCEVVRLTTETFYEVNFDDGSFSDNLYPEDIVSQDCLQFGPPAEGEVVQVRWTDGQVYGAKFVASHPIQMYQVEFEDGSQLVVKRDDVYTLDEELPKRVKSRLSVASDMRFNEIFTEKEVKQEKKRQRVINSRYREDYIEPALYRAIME
HP1b chromo inh – inhibitors of HP1-beta chromodomain binding to methylated histone tails | AlphaScreen HP1-beta / biotin-H3K9me3 peptide binding | AID 540317 | 0.56% of 390,000 active | P83916 | Potency, µM (series often up to 114 µM), hits mostly inhibitors; further: nearly all actives have a fitted effect of over 70% in size
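Compound inhibition of the preformed complex between 50 nM HP1-beta and 50 nM biotinylated H3K9me3 peptide was read by AlphaScreen. Buffer was PBS pH 7.4 with 0.01% Tween-20. Incubations ran 30 min at room temperature, with 10 ug/mL donor/acceptor beads.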
G9a block – blocks human histone lysine methyltransferase G9a | G9a H3K9 monomethylation, AlphaScreen, 2 h | Potency, µM (top dose mostly 102 µM), most hits filed as inhibitors | 8.8% of 350,000 active | AID 504332; further: nearly all actives have a fitted effect of over 75% in size
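AlphaScreen detection with an anti-monomethyl H3K9 antibody quantified product after a 2 h room-temperature reaction containing 500 nM biotinylated H3K9 peptide, 20 µM SAM and 20 nM enzyme, which had been preincubated 15 min with compound.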
PLK1 PBD inh – blocks phosphopeptide binding to human PLK1 polo-box domain; P53350; Plk1 PBD binding of FITC phosphopeptide, fluorescence polarization; Potency, µM, hits mostly inhibitors; 2.8% of 360,000 active; further: series mostly up to about 57 µM; nearly all actives have a fitted effect of over 65% in size
VDR inhibitor – blocks the human vitamin D receptor. P11473. VDR-SRC2-3 peptide fluorescence polarization, 2 h. Potency, µM, hits mostly inhibitors. 0.93% of 400,000 active
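Fluorescence polarization assay of small-molecule disruption of VDR binding to coregulator peptide SRC2-3. Compounds and controls pin-transferred, then read after 2 h incubation at ambient room temperature.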
BAZ2B block – BAZ2B (human) inhibition. Q9UIF8. AlphaScreen BAZ2B-H3K14Ac peptide displacement. Potency, µM (top dose mostly 114 µM), actives largely listed as inhibitors. 4.4% of 360,000 active. AID 504333; further: nearly all actives have a fitted effect of over 60% in size
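BAZ2B 50 nM plus b-H3(5-23)K14Ac 50 nM, PBS pH 7.4/0.01% Tween-20, 30 min RT; compound added (max 110 uM), 30 min RT; streptavidin donor/Ni-chelate acceptor beads 10 ug/mL final, 20 min dark; AlphaScreen read.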
Hits are given with their value; ! = not active in a repeat; [ ] = dose if it differs, or a comment. The call rests on the fitted dose curve; in most records, active means well fitted curve in the direction sought with a large enough effect; inconclusive means small, poorly fitted or top-dose-only effect, or another doubt; inactive means no such curve, though single readings can be large; an effect the other way counts as inactive or inconclusive.

`CC(C)(C)OC(=O)NCCCNc1ncnc2ccc(-c3ccc4c(c3)OCO4)cc12` gave JMJD2A Tudor inh inactive.
For Cc1ccc(C)c(N=Cc2ccc(-c3ccc([N+](=O)[O-])cc3)o2)c1 the results were JMJD2A Tudor inh 56.2µM, HP1b chromo inh inconclusive, G9a block 35.5µM, PLK1 PBD inh inactive, VDR inhibitor inactive and BAZ2B block inconclusive.
`COc1cccc(NC(=O)Cn2c(=O)n(C)c(=O)c3sc4c(c32)COC(C)(C)C4)c1` gave JMJD2A Tudor inh inactive, HP1b chromo inh inactive, PLK1 PBD inh inactive, VDR inhibitor inconclusive and BAZ2B block inactive.
Screening COc1ccc(C2=CC(=O)OC3(CCCC3)O2)cc1 returned JMJD2A Tudor inh inactive, HP1b chromo inh inactive, G9a block 45µM, PLK1 PBD inh inactive, VDR inhibitor inactive and BAZ2B block inconclusive.
Screening O=c1[nH]c(=O)c2[nH]c(=O)n(-c3ccccc3)c2[nH]1 returned JMJD2A Tudor inh inactive, HP1b chromo inh inactive, PLK1 PBD inh inactive and VDR inhibitor inconclusive.
`COc1ccc(-c2csc(NC(=O)CSc3ccc(Br)cc3)n2)c(OC)c1` gave JMJD2A Tudor inh inactive, HP1b chromo inh inactive, G9a block 25µM, PLK1 PBD inh inactive, VDR inhibitor inactive and BAZ2B block inconclusive.
For COC(=O)c1cc(OC)c(OC)cc1NC(=O)c1c(-c2ccccc2Cl)noc1C the results were JMJD2A Tudor inh inactive, HP1b chromo inh inactive, G9a block inactive, PLK1 PBD inh inactive and VDR inhibitor inactive.
For Cc1ccc(N2C(=O)SC(Cc3ccccc3)C2=O)cc1 (stereo not drawn) the results were JMJD2A Tudor inh inactive, HP1b chromo inh inconclusive, G9a block 8.91µM, PLK1 PBD inh 7.52µM, VDR inhibitor inconclusive and BAZ2B block inactive.
Cc1ccc(C(=O)CSc2nccn2-c2ccccc2)cc1 was read as JMJD2A Tudor inh inconclusive, HP1b chromo inh inconclusive, G9a block 32µM, PLK1 PBD inh 21µM, VDR inhibitor inactive and BAZ2B block 56µM.
For CN(C)CCCn1c(=O)n(CCc2ccccc2)c(=O)c2c3c(sc21)CCCCC3 the results were JMJD2A Tudor inh 56µM, HP1b chromo inh inactive, G9a block inactive, PLK1 PBD inh inactive, VDR inhibitor inconclusive and BAZ2B block inconclusive.
COCCn1nnnc1SCC(=O)c1ccc(F)cc1 was read as JMJD2A Tudor inh inactive, HP1b chromo inh inactive, G9a block inconclusive, PLK1 PBD inh inactive, VDR inhibitor inconclusive and BAZ2B block inactive.
`C/C(=N/NC(=O)CNc1ccc(C)cc1)c1ccc(Cl)cc1` gave JMJD2A Tudor inh inconclusive, HP1b chromo inh inactive, G9a block 44.7µM, PLK1 PBD inh inactive, VDR inhibitor inactive and BAZ2B block inconclusive.
For Cn1c(-c2ccco2)n[nH]c1=S the results were JMJD2A Tudor inh 7.94µM, HP1b chromo inh inactive, G9a block 4.47µM, PLK1 PBD inh inactive, VDR inhibitor inactive and BAZ2B block inactive.
`O=C(CC1CCC1)NC(c1ccccc1)c1ccccc1` gave JMJD2A Tudor inh inactive, HP1b chromo inh inactive, G9a block inactive, PLK1 PBD inh inactive, VDR inhibitor inactive and BAZ2B block inactive.
For COc1ccc(N=C2C(=Nc3ccc(OC)cc3)N(c3ccc(OC)cc3)C(=S)N2C)cc1 the results were JMJD2A Tudor inh 8.9µM, HP1b chromo inh 7.1µM, G9a block 5µM, PLK1 PBD inh inactive, VDR inhibitor inactive and BAZ2B block 2.8µM.
Screening COC(=O)COC(=O)c1ccc(-n2nnnc2SC)cc1 returned JMJD2A Tudor inh inactive, HP1b chromo inh inactive, G9a block inactive[2.33 µM], PLK1 PBD inh inactive, VDR inhibitor inactive and BAZ2B block inactive.
COc1ccc(Cl)cc1NC(=S)NCc1ccccn1 was read as JMJD2A Tudor inh inactive, HP1b chromo inh inactive, G9a block 20µM, PLK1 PBD inh inactive, VDR inhibitor inactive and BAZ2B block inactive.
COc1cc(CNc2ccc(N3CCN(C(C)=O)CC3)cc2)ccc1OCc1ccccc1 was read as JMJD2A Tudor inh 44.7µM, HP1b chromo inh 44.7µM, G9a block 28.2µM, PLK1 PBD inh inactive, VDR inhibitor inactive and BAZ2B block 39.8µM.
For CC(C)CN(CC(C)C)S(=O)(=O)c1ccc(C(=O)Nc2sc3c(c2C(N)=O)CC(C)(C)NC3(C)C)cc1 the results were JMJD2A Tudor inh inactive, HP1b chromo inh inactive, G9a block inactive, VDR inhibitor inactive and BAZ2B block inactive.
For Cc1ccc(-c2cn(-c3cccc(Cl)c3)c(S(=O)(=O)CC(=O)Nc3ccccc3F)n2)cc1 the results were JMJD2A Tudor inh inconclusive, HP1b chromo inh inactive, G9a block inconclusive, VDR inhibitor inconclusive and BAZ2B block inconclusive.
Screening CCc1ccc(NC(=O)CSc2ccc3nnc(CCNS(=O)(=O)c4ccc(OC)cc4)n3n2)cc1 returned JMJD2A Tudor inh inactive, HP1b chromo inh inactive, G9a block inactive, VDR inhibitor inactive and BAZ2B block inconclusive.
`CCOC(=O)c1c(-c2ccco2)csc1NC(=O)COC(=O)c1cnc(C)cn1` gave JMJD2A Tudor inh inconclusive, HP1b chromo inh inconclusive, G9a block inactive[0.501 µM], PLK1 PBD inh inactive, VDR inhibitor inactive and BAZ2B block 50.1µM.
Screening O=C(N/N=C/c1ccc([N+](=O)[O-])cc1)c1cccc(N2CCCC2=O)c1 returned JMJD2A Tudor inh inactive, HP1b chromo inh inactive, G9a block inconclusive, PLK1 PBD inh inactive, VDR inhibitor inactive and BAZ2B block 79µM.
`Cc1cccc(OCC(=O)N(Cc2ccccc2)c2c(N)n(Cc3ccccc3)c(=O)[nH]c2=O)c1` gave JMJD2A Tudor inh inactive, HP1b chromo inh inactive, G9a block inactive, PLK1 PBD inh inactive, VDR inhibitor inactive and BAZ2B block inactive.
Screening O=C(CSc1nc2ccccc2nc1Cc1ccc(Cl)cc1)NCCc1ccccc1 returned JMJD2A Tudor inh inactive, HP1b chromo inh inactive, G9a block inactive, VDR inhibitor inactive and BAZ2B block inactive.
For CCOC(=O)c1[nH]cnc1C(=O)O the results were JMJD2A Tudor inh 2µM, HP1b chromo inh inactive, G9a block inactive[12.7 µM], PLK1 PBD inh inactive, VDR inhibitor inactive and BAZ2B block 20µM.
Screening COC(=O)CCCN1C(=O)c2cccc3cccc(c23)C1=O returned JMJD2A Tudor inh inactive, HP1b chromo inh inactive, G9a block inactive, PLK1 PBD inh inactive, VDR inhibitor inactive and BAZ2B block 45µM.
Screening O=C(O)CCC(=O)Nc1ccccc1Oc1ccccc1 returned JMJD2A Tudor inh 20µM, HP1b chromo inh inactive, G9a block inactive, PLK1 PBD inh 27µM, VDR inhibitor 79µM and BAZ2B block inactive.
For COCCNC(=O)CCC(=O)NNc1nc2ccccc2c2nc(C)nn12 the results were JMJD2A Tudor inh 79µM, HP1b chromo inh inactive, G9a block inactive, PLK1 PBD inh inactive, VDR inhibitor inactive and BAZ2B block inactive.
Cc1cccc(-c2nc3c4ccccc4nc(N4CCN(c5cc(C)ccc5C)CC4)n3n2)c1 was read as JMJD2A Tudor inh inactive, HP1b chromo inh inactive, G9a block inactive, VDR inhibitor inactive and BAZ2B block inactive.
